# Values quoted from earlier work, collected in PubChem BioAssay AID977610.
# Among all 3,600 compounds or so, about 3,600 (100%) were called active. The limit is not given here; nearly all actives have Ki up to about 18000 µM. So high a share suggests a set chosen from earlier hits. This is one part of the list. Non-standard residues stand in square brackets, D forms with d. Square brackets hold non-standard residues; d marks the D form. Residues, ends and D or L forms follow the SMILES beside them. Peptide text beside a SMILES is read from it. Orn(CH(NH2)2) = NC(N)NCCC[C@H](N)C(=O)O
# Assay: PubChem AID 977610
# Details: PDB protein-ligand complexes, literature Ki
compound,measurement,setting,value
CC(C)C[C@H](NC(=O)[C@H](CS)NC(=O)[C@@H]1CCCN1C(=O)[C@@H](NC(=O)[C@@H]1CCCN1C(=O)[C@@H]1CCCN1C(=O)[C@H](CS)NC(=O)[C@H](Cc1ccc(O)cc1)NC(=O)[C@H](CC(N)=O)NC(=O)[C@@H](NC(=O)[C@H](CCC(N)=O)NC(=O)[C@H](CS)NC(=O)CN)C(C)C)C(C)C)C(N)=O (H-GCQVNYCPPVPCL-NH2),Ki,"protein: urokinase-type plasminogen activator (uPA), PDB entry 4mny",1.96 µM (active)
CC(C)C[C@H](NC(=O)[C@H](CC(C)C)NC(=O)[C@H](Cc1cnc[nH]1)NC(=O)[C@H](CCCNC(N)N)NC(=O)[C@H](CC(C)C)NC(=O)[C@H](CC(C)C)NC(=O)[C@H](CC(C)C)NC(=O)[C@@H]1CCCN1C(=O)[C@H](Cc1cnc[nH]1)NC(=O)[C@@H](N)CCCNC(N)N)C(=O)N[C@@H](CCC(N)=O)C(=O)N[C@@H](CC(N)=O)C(=O)O (H-[Orn(CH(NH2)2)]HPLLL[Orn(CH(NH2)2)]HLLQN-OH),Ki,"protein: Estrogen receptor beta, PDB entry 4j24",0.05 µM (active)
O=C(NCC1(C2NC(c3ccccc3)=CS2)CCOCC1)c1cccc(-c2noc(C(F)(F)F)n2)c1 (stereo not drawn),Ki,"protein: HISTONE DEACETYLASE 7, PDB entry 3znr",0.036 µM (active)
O=C(O)c1ccccc1Nc1ccccc1C(=O)O,Ki,"protein: Anthranilate phosphoribosyltransferase, PDB entry 4ij1",4 µM (active)
Cc1ccc(Nc2ccccc2C(=O)O)c(C(=O)O)c1,Ki,"protein: Anthranilate phosphoribosyltransferase, PDB entry 4gkm",6.8 µM (active)
O=C(O)c1ccccc1C(=O)O,Ki,"protein: Nicotinate-nucleotide pyrophosphorylase [carboxylating], PDB entry 4kww",2.8 µM (active)
O=C(O)c1ccccc1Nc1cccc(Nc2ccccc2C(=O)O)c1C(=O)O,Ki,"protein: Anthranilate phosphoribosyltransferase, PDB entry 4m0r",6.2 µM (active)
Cc1ccc(C(=O)O)c(Nc2c(C)cccc2C(=O)O)c1,Ki,"protein: anthranilate phosphoribosyltransferase (AnPRT; trpD), PDB entry 4giu",4.7 µM (active)
NC(=O)SCC(=O)Nc1ccccc1C(=O)O,Ki,"protein: Human cathepsin K mutant C25S, PDB entry 4leg",28 µM (active)
Nc1ccn([C@@H]2O[C@H](CO)[C@@H](O[P+](O)(O)O)[C@H]2O)c(=O)n1,Ki,"protein: Bos taurus ribonuclease A, PDB entry 1rpf",103 µM (active)
Nc1ccn([C@@H]2O[C@H](CO)[C@@H](O)[C@H]2O[P+](O)(O)O)c(=O)n1,Ki,"protein: Bos taurus ribonuclease A, PDB entry 1jvu",7 µM (active)
Nc1ccn([C@@H]2O[C@H](CO[P+](O)(O)O)[C@@H](O)[C@H]2O)c(=O)n1,Ki,"protein: Bos taurus ribonuclease A, PDB entry 1rnm",844 µM (active)
Cc1cc(C)c(/C=N/NC(=O)[C@@H](N)Cc2c[nH]c3ccccc23)c(C)c1,Ki,"protein: Endothiapepsin, PDB entry 4kup",6 µM (active)
Cc1nn(C)c(C)c1Cc1nnc(-c2sc3ccccc3c2OC2CCNCC2)o1,Ki,"protein: Plasmodium vivax N-myristoyltransferase, PDB entry 2yne",0.0027 µM (active)
CC[C@H](C)[C@H](NC(=O)[C@@H]1CCCN1C(=O)[C@H](CC(=O)O)NC(=O)[C@H](CC(C)C)NC(=O)[C@H](C)NC(=O)[C@@H](N)Cc1c[nH]c2ccccc12)C(=O)N[C@@H](C)C(=O)NCC(=O)N[C@@H](CCCCN)C(=O)N[C@@H](Cc1c[nH]c2ccccc12)C(=O)N[C@@H](CO)C(=O)N[C@@H](CCCNC(N)N)C(=O)O (H-WALDPIAGKWS[Orn(CH(NH2)2)]-OH),Ki,"protein: Acyl-[acyl-carrier-protein]--UDP-N-acetylglucosamine O-acyltransferase, PDB entry 2aq9",0.05 µM (active)
CC[C@H](C)[C@H](NC(=O)[C@H](CO)NC(=O)[C@@H](NC(=O)[C@@H]1CCCN1C(=O)[C@H](Cc1c[nH]c2ccccc12)NC(=O)[C@@H](N)CCCNC(N)N)[C@@H](C)O)C(=O)N[C@@H](CC(C)C)C(=O)O (H-[Orn(CH(NH2)2)]WPTSIL-OH),Ki,"protein: Golgi-associated PDZ and coiled-coil motif-containing protein, PDB entry 4e35",24 µM (active)
CC[C@H](C)[C@H](NC(=O)[C@H](CO)NC(=O)[C@@H](NC(=O)[C@@H]1CCCN1C(=O)[C@H](Cc1c[nH]c2ccccc12)NC(=O)[C@H](CCCNC(N)N)NC(=O)[C@@H](N)CO)[C@@H](C)O)C(=O)N[C@@H](CC(C)C)C(=O)O (H-S[Orn(CH(NH2)2)]WPTSIL-OH),Ki,"protein: Tax1-binding protein 3, PDB entry 4e3b",0.9 µM (active)
H-SRWPTTRL-OH,Ki,"protein: CFTR Associated Ligand (CAL) PDZ domain, PDB entry 4k76",4.5 µM (active)
